Reference: PubChem BioAssay (NCATS)
Records with an inconclusive call do not appear. Entries that show only a call come without a potency. Activity calls are given as the source filed them. Calls come from the whole dose curve; as a rule, active = well fitted inhibition curve with a large enough effect; inconclusive = small, poorly fitted or top-dose-only effect; inactive = flat fitted curve, though single readings scatter.

How the values were obtained:
Assay in all cases: qHTS profiling for inhibitors of Plasmodium falciparum proliferation (AID 504749); note: nearly all actives have a fitted effect of over 60% in size
Conditions in all cases: P. falciparum in erythrocytes, SYBR Green DNA, 72 h; series mostly up to 28.7 µM
CP268 = system: CP268
Method in brief: (§1)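 Three-day growth assay of blood-stage parasites in erythrocytes (0.3% parasitemia, 2.5% hematocrit) at 37 C, 5% CO2, quantified by SYBR Green DNA staining after overnight detergent lysis.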

CP269 = system: CP269
Method in brief: as §1

CP286 = system: CP286
Method in brief: as §1

CP291 = system: CP291
Method in brief: as §1

CP297 = system: CP297
Method in brief: as §1

CP305 = system: CP305
Method in brief: as §1

CP315 = system: CP315
Method in brief: as §1

CP325 = system: CP325
Method in brief: as §1

CP329 = system: CP329
Method in brief: as §1

CP335 = system: CP335
Method in brief: as §1
Potency is the fitted concentration of half-maximal effect.

Compound	Potency (CP268)	Potency (CP269)	Potency (CP286)	Potency (CP291)	Potency (CP297)	Potency (CP305)	Potency (CP315)	Potency (CP325)	Potency (CP329)	Potency (CP335)
CC[N+]1(CCOC(=O)C(O)(c2ccccc2)c2ccccc2)CCCCC1	inactive	inactive	inactive	inactive	inactive	inactive	inactive	inactive	inactive	inactive
CC(C)NC(C)Cc1ccc(I)cc1 (stereo not given)	–	inactive	inactive	inactive	–	inactive	inactive	inactive	inactive	–
CC(=O)[O][Hg][c]1ccccc1	4.78 µM (active)	4.78 µM (active)	3.55 µM (active)	4.26 µM (active)	13.5 µM (active)	4.26 µM (active)	–	6.01 µM (active)	–	5.36 µM (active)
COC(C)(C)CCCC(C)C/C=C/C(C)=C/C(=O)OC(C)C (stereo not given)	–	–	–	–	–	–	inactive	–	–	–
NC(=O)CN1CC(O)CC1=O (stereo not given)	inactive	inactive	inactive	inactive	inactive	inactive	inactive	inactive	inactive	inactive
CN(C)[C@@H]1C(=O)C(C(N)=O)=C(O)[C@@]2(O)C(=O)C3=C(O)c4c(O)cccc4[C@@](C)(O)[C@H]3[C@H](O)[C@@H]12	inactive	inactive	–	inactive	–	inactive	inactive	inactive	inactive	–
C1CCC(NC2CCCCC2)CC1	inactive	inactive	inactive	inactive	inactive	inactive	inactive	inactive	inactive	inactive
O=C(O)COc1ccccc1	inactive	inactive	inactive	inactive	inactive	inactive	inactive	inactive	inactive	inactive
CCCCCCCCCCCCCCCC[N+](C)(C)C	13.5 µM (active)	–	5.01 µM (active)	13.5 µM (active)	13.5 µM (active)	–	–	12 µM (active)	10.7 µM (active)	8.49 µM (active)
c1ccc(C2(c3ccccc3)CC2C2=NCCN2)cc1 (stereo not given)	inactive	inactive	–	inactive	inactive	inactive	inactive	inactive	inactive	inactive
Cc1ccc(Cl)c(O)c1	inactive	inactive	inactive	inactive	inactive	inactive	inactive	inactive	inactive	inactive
C=CCN1CC[C@]23CCCCC2[C@H]1Cc1ccc(O)cc13 (stereo not given in full)	inactive	inactive	inactive	inactive	inactive	inactive	inactive	inactive	inactive	inactive
CCCN1CCC[C@H](c2cccc(O)c2)C1	inactive	inactive	inactive	inactive	–	inactive	inactive	inactive	inactive	inactive
Cc1cc(O)ccc1Cl	inactive	inactive	inactive	inactive	inactive	inactive	inactive	inactive	inactive	inactive
CCCCCCCCCC(CC)c1ccc(S(=O)(=O)O)cc1 (stereo not given)	inactive	inactive	inactive	inactive	inactive	inactive	inactive	inactive	inactive	inactive
CN[C@@H]1C[C@@H](c2ccc(Cl)c(Cl)c2)c2ccccc21	–	–	12.6 µM (active)	–	inactive	–	inactive	inactive	inactive	–
C#CC1(O)CCC2C3CCC4=CC(=O)CCC4(C)C3CCC21C (stereo not given)	inactive	inactive	inactive	inactive	inactive	inactive	inactive	inactive	inactive	inactive
CCCCc1ccc(C(=O)O)nc1	inactive	inactive	inactive	inactive	inactive	inactive	inactive	inactive	inactive	inactive
C[C@]12CCC(=O)C(O)=C1CC[C@@H]1[C@H]3CCC(=O)[C@@]3(C)CC[C@@H]12	inactive	inactive	inactive	inactive	inactive	inactive	inactive	inactive	inactive	inactive
NC1=NC(=O)N2CC12 (stereo not given)	–	–	–	–	inactive	–	inactive	inactive	inactive	–
CC(=O)OCC1=C(C(=O)O)N2C(=O)[C@@H](N)[C@@H]2SC1	inactive	inactive	inactive	inactive	inactive	inactive	inactive	inactive	inactive	inactive
O=[N+]([O-])c1ccc([As](=O)(O)O)cc1	13.5 µM (active)	6.01 µM (active)	7.94 µM (active)	8.49 µM (active)	10.7 µM (active)	7.57 µM (active)	12 µM (active)	9.53 µM (active)	12 µM (active)	4.78 µM (active)
O=C(O)C(Cl)Cl	inactive	inactive	inactive	inactive	inactive	inactive	inactive	inactive	inactive	inactive
CN1C2CCC1CC(OC(=O)c1cc(Cl)cc(Cl)c1)C2 (stereo not given)	inactive	inactive	inactive	inactive	–	inactive	inactive	inactive	inactive	inactive
COC(=O)c1cncn1C(C)c1ccccc1 (stereo not given)	inactive	inactive	–	inactive	inactive	inactive	inactive	inactive	inactive	inactive
COC(=O)[C@@H](N)CCCN=C(N)N[N+](=O)[O-]	inactive	inactive	inactive	inactive	inactive	inactive	inactive	inactive	inactive	inactive
